In the supplement of paper PMC6555819:

Tests used:
Assay in all cases: PBM binding z-score (relative to random genomic background probes); higher = stronger binding; sequences stand for … in GC…GCGATTGACAGCGTAGAATGAAGG
[1] = system: RARb homodimer (NR concentration 270 nM)
Procedure, shortened: (§1)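 Scanned fluorescence from custom Agilent 4×180K protein-binding microarrays was regression-normalized. Binding z-scores use random background probes as reference. Ligand-free nuclear receptor dimers were incubated on the arrays for 1 h and detected with antibodies against each partner (one per run).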

[2] = system: RARg:RXRa (NR concentration 270 nM, RXRa partner concentration 90 nM)
Procedure, shortened: as §1

[3] = system: RARg homodimer (NR concentration 270 nM)
Procedure, shortened: as §1

[4] = system: RXRa DBDmut IVT, anti-RXR (DBD mutation: RXRa K156A/R161A, NR concentration 90 nM)
Procedure, shortened: as §1

[5] = system: RXRa homodimer (NR concentration 180 nM)
Procedure, shortened: as §1

[6] = system: THRa:RXRa (NR concentration 90 nM, RXRa partner concentration 90 nM)
Procedure, shortened: as §1

[7] = system: THRa homodimer (NR concentration 90 nM)
Procedure, shortened: as §1

[8] = system: VDR homodimer (NR concentration 270 nM)
Procedure, shortened: as §1

Sequence | PBM binding z-score [1] | PBM binding z-score [2] | PBM binding z-score [3] | PBM binding z-score [4] | PBM binding z-score [5] | PBM binding z-score [6] | PBM binding z-score [7] | PBM binding z-score [8]
CCTACTGGGCCATCAGGTCATTGACATCAACGTT | 2.72 | 1.97 | 2.1 | 0.333 | 1.81 | 3.22 | 3.14 | 1.41
CGAACTAGGACATTGACAGGACAGTGAATAGTAA | 0.469 | 0.496 | 0.642 | 0.451 | -0.322 | 0.858 | 0.623 | 0.546
TATAGTTGGTCAAAGGTCACACACTCGAAATGCG | 5.04 | 7.01 | 6.33 | 0.941 | 8.14 | 4.24 | 1.79 | 2.12
TCCGACAGGTGAAGGTAACTCAGGTACGCAGTCG | 0.334 | 0.325 | 0.374 | 0.258 | 0.788 | 1.3 | -0.0593 | 0.0508
CGTCCAAGATCAATGCTAGGTCAGTGAAAGCATT | 2.31 | 1.93 | 1.33 | 0.097 | 0.272 | 1.75 | 0.486 | 0.299
ACTAGCAGGCCTAGTTTGGGTCACTCAAACAAAG | 1.42 | 0.276 | 0.565 | -0.626 | 0.395 | 1.91 | 0.883 | 0.0469
TCATATAGGGAATACAGGTGAAAGTCGGCATCTA | 0.795 | 0.472 | 0.506 | 1.68 | 1.24 | 0.864 | 0.624 | 0.435
CCTGCTAGGTCACGGTCAGCTAATCTACAGTATG | 3.98 | 5.01 | 6.09 | 2.08 | 4.15 | 3.35 | 2.35 | 0.444
AAAATGAGGTTATTAAGATCAGGGAATTGCGGTC | 0.725 | 1.16 | 0.933 | 2.27 | 1.78 | 2.28 | 0.636 | 1.19
ACTAGCAGGCCAAGGGTCACTTAAGATTAGTCCG | 3.52 | 4.12 | 4.04 | 0.5 | 3.87 | 2.96 | 0.297 | 0.981
GCTATTAGTTGAAAGGGCAACCGTATGATTCTCG | 2.21 | 1.41 | 1.14 | 1.01 | 1.43 | 0.799 | -0.237 | 0.306
CCTTACGGGACACTCCAGGTTATAGCATCGGAGT | 0.585 | 0.478 | 0.691 | 0.129 | 0.276 | 1.84 | 0.457 | 0.239
GATAGCAGGCCATTTGGGTCACTCAATGACGGGC | 1.92 | 1.22 | 1.5 | 0.215 | 0.841 | 1.87 | 0.437 | 0.542
ACTAGCAGGCCAAGTTTCGGTCACTCAAACAAAG | 1.95 | 1.68 | 1.53 | 0.194 | -0.395 | 0.604 | 0.212 | -0.0934
ATATGTAGGTTATCGGGTTATTCAGTTTGCGCAT | 1.48 | 1.3 | 1.01 | 1.14 | 1.6 | 1.78 | 1.58 | 2.11
GCGACTGGGGCATCAGCAGTTTACCATAACTTAA | 0.541 | 0.124 | 0.341 | 0.507 | 0.0851 | 0.0532 | -0.343 | 0.258
CAAACTAGGTCAAGATGTCAAAGTCCGCTTCCCG | 3.53 | 4.72 | 5.27 | 1.76 | 3.43 | 2.86 | 1.04 | 0.881
CGTCCAAGGTCAATGCTGGGTCAGTGAAAGCATT | 4.74 | 7.34 | 6.47 | 3.12 | 4.97 | 4.28 | 2.52 | 2.62
GCTTGTACATCAAGGTTAAGAAAGACTAAGCTAA | 0.275 | 0.435 | 0.375 | -0.122 | 0.599 | 0.997 | -0.187 | -0.281

Sequence | PBM binding z-score [1] | PBM binding z-score [2] | PBM binding z-score [3] | PBM binding z-score [4] | PBM binding z-score [5] | PBM binding z-score [6] | PBM binding z-score [7] | PBM binding z-score [8]
CGAACGAGGGCATGAGCTGATAGCAAATGCCGAT | 0.6 | 1.19 | 1.39 | 1.96 | 1.06 | 1.15 | -0.325 | 0.803
ATCTCTCGGTAACCAAGTTCAGTGAATGCCGAAC | 1.51 | 0.706 | 0.621 | 0.703 | 0.383 | 0.98 | 0.603 | 2.26
TCATATCGGTAAAAGGTGAAAGTCGGTGTGGTAA | 2.12 | 1.68 | 0.807 | 1.6 | 2.29 | 1.4 | 0.504 | 0.635
TGAATGAGGTTATAAGCTCAGGGAACGTTGCAAA | -0.162 | 1.1 | 0.731 | 0.518 | 1.91 | 1.67 | 0.118 | 0.00669
AGAATGAGGTTATTAAGATCAGGGTATTGCGGTC | 0.948 | 1.09 | 0.753 | 1.79 | 1.62 | 2.17 | 0.854 | 1.29
AGTCAAAGTTCATCTAGGTAACTTAAGATATGCT | 3.54 | 5.3 | 5.5 | 4.71 | 4.34 | 3.05 | 0.221 | 5.32
TCATATAGGTAAATGCTAGGTGAAACTCCGATCT | 0.638 | 0.657 | 0.3 | 1.3 | 0.917 | 1.65 | 0.67 | 0.32
CCTATTAGTTAACCATAAGGGCAACCGAAGCTCG | 1.66 | 0.813 | 1.14 | 0.665 | 0.518 | 1.9 | 1.31 | 0.663
ACTATTAGTTGAGTCGAGGGCAACCGATAGGTTG | 1.2 | 0.788 | 0.802 | 0.52 | 0.607 | 2.3 | 0.603 | 1.05
ATCTCTAGGTAAGACTCCGTTCAGTGAAGAACGC | 0.62 | 0.111 | 0.108 | 0.35 | -0.00325 | 0.381 | 0.809 | 0.435
CCAGACGGGTGAAAGGTAACTCAGTCTGGTACGC | 0.112 | 0.694 | 0.136 | -0.879 | 1.81 | 0.461 | -0.444 | -0.582
CCTGCTAGGTCCTGGTCAGCTAATCTACAGTATG | 0.0603 | -0.177 | -0.17 | -0.107 | -0.298 | -0.0341 | -0.199 | -0.989
CCTGCTAGGTCAATGTTCAGCTAAAGCAGCTCGC | 2.69 | 3.48 | 4.07 | 1.93 | 1.91 | 2.34 | 0.628 | 0.0912
AAATGTAGGTTAGCTGGGGTCATTCAGACTAGGC | 3.76 | 4.06 | 2.95 | 1.87 | 5.4 | 5.36 | 3.23 | 5.33
TCTGCTAGGTCAGTTGATCAGCTAACGAGCTGCC | 2.08 | 2.57 | 3.41 | 0.576 | 0.945 | 1.28 | 0.115 | -0.722
ATCTCTAGGTAAAGATAGTTCAGGGAATGCAAAT | 0.997 | 0.771 | 0.846 | 0.0937 | 0.459 | 0.742 | 0.0152 | 0.47
GCTTGTAGCTCAAGGTTAAGAAAGACTAAGCTAA | -0.0742 | 0.0545 | -0.162 | -0.204 | 0.541 | 0.986 | -0.586 | -0.603
ATACCAAGGTGATCGTGGGGTCGTTGATACTAAC | 1.69 | 2.14 | 0.593 | 0.817 | 2.34 | 3.15 | 1.93 | 2.92
TAGCCTAGGTCATTCAGGGGCCAGTTTAGAAAGC | 3.42 | 5.71 | 4.11 | 1.65 | 2.56 | 3.67 | 0.971 | 1.28

Sequence | PBM binding z-score [1] | PBM binding z-score [2] | PBM binding z-score [3] | PBM binding z-score [4] | PBM binding z-score [5] | PBM binding z-score [6] | PBM binding z-score [7] | PBM binding z-score [8]
AGAACGAGGGCAGGCTGAGTTGATAGCAGAGTAG | 0.683 | 0.569 | 1.17 | 0.639 | 0.342 | 0.523 | -0.552 | 0.453
CGTCAAAGTTCAAGGTAGCGTAACAGAAAGCAGC | 3.9 | 5.41 | 6.34 | 4.38 | 4.84 | 2.19 | 0.191 | 3.11
CGAACGAGGGCATGGGTTGATAGCAAATGCCGAT | 1.27 | 1.31 | 1.55 | 1.93 | 1.26 | 1.52 | 0.384 | 1.72
TATACAGGGTCAAAGTCCAGAGTACGAATGTCGA | 3.51 | 5.73 | 4.9 | 3.86 | 6.73 | 3.65 | 1.15 | 4.02
GCTATTAGTTGAAAGGGCAACCCAATGATTCTCG | 1.98 | 1.31 | 1.34 | 1.09 | 1.3 | 0.458 | -0.122 | 0.235
TTTCCAAGGTGAGCTGAGGTCGTTGATCCAACTC | 1.73 | 1.51 | 1.2 | 0.414 | 1.59 | 4.61 | 2.71 | 2.61
GCTAGCAGGCCATTTGGGTCACTGAATGACGGGC | 1.94 | 0.989 | 1.4 | 0.125 | 0.735 | 1.95 | 0.65 | 0.43
CCGACTCGGGCAAAGGTTACCATACTCAGTACGA | 2.04 | 3.36 | 1.68 | 0.702 | 3.21 | 1.6 | -0.126 | -0.375
TCTTGTAGATCAAAGGATAAGAAAGCCGAAGCCT | -1.11 | -0.0685 | -0.196 | 0.579 | 0.0933 | -0.444 | -0.847 | -0.298
TAGCCTAGGTCATGCAGGCCAGTATAGTGTCGGC | 2.76 | 4 | 4.12 | 0.936 | 2.96 | 3 | 0.919 | 0.989
GCGACTTGGGCATCAGCAGGTTACCATAACTTAA | -0.0318 | -0.252 | -0.319 | -0.131 | -0.00546 | 0.236 | 0.128 | -0.321
TTACCAAGGTGAAGGTCGGTGATCCCTCTGTAGA | 1.61 | 1.3 | 0.916 | -0.375 | 1.5 | 2.21 | 0.976 | 0.13
ATAGGTAGGTTAGCTGGGGTCATTCAGACTAGGC | 4.09 | 4.35 | 3.5 | 2.2 | 5.46 | 5.2 | 3.51 | 5.44
TAGCCTAGGTCCGATCGGGCCAGTATACGCTATA | -0.854 | -0.722 | -0.738 | -0.969 | -0.677 | 0.334 | -0.898 | -0.952
ATCGCAAGGTCGTGAGGTGAGTATACAGAAAGGC | 2.13 | 2.76 | 2.38 | 1.62 | 3.06 | 3.33 | 2.41 | 1.55
ATCTCTAGGTAACAAGTTAAGTGAAAGAGAGGAC | 0.585 | 0.726 | 0.704 | -0.00477 | 0.663 | 1.29 | 0.846 | 0.307
CGTCCAAGGTCATAGGAGGTCAGCGAAGACAGAT | 5.65 | 7.17 | 7.58 | 4.05 | 7.72 | 5.52 | 3.42 | 4.37
ATCGAAAGGTCGAGGTGAGTTTAGAGAAAGGGAA | 3.07 | 4.88 | 4.68 | 1.24 | 4.47 | 3.01 | 0.695 | 2.21
